# Results with a measured potency or affinity are listed apart.
# Tests used:
# Klebsiella pneumoniae = details: Concentration 32 ug.mL-1;; ASSAY_TEST Inhibition of Bacterial Growth; detection method Absorption (OD600); MEDIA CAMHB; plate type 384well; NBS; CORNING #3640; time 18 hr
# Candida albicans = details: Concentration 32 ug.mL-1; ASSAY_TEST Inhibition of Fungal Growth; detection method Absorption (OD530)
# Cryptococcus neoformans = details: Concentration 32 ug.mL-1; ASSAY_TEST Inhibition of Fungal Growth; detection method Resazurin; Absorption (OD600-OD570); plate type 384well; NBS; CORNING #3640
structure (smiles),measurement,setting,value
COc1ccccc1-n1ccn2c(SCc3ccccc3C)nnc2c1=O,Inhibition,Klebsiella pneumoniae,12.73%
same,Inhibition,Candida albicans,3.95%
same,Inhibition,Cryptococcus neoformans,-12.54%
CCOc1ccc(-n2ccn3c(SCC(=O)c4ccc(C)cc4)nnc3c2=O)cc1,Inhibition,Klebsiella pneumoniae,10.63%
same,Inhibition,Candida albicans,1.13%
same,Inhibition,Cryptococcus neoformans,-5.35%
CC(C)c1nnc2c(=O)n(CC(=O)Nc3cccc(Br)c3)c3ccccc3n12,Inhibition,Klebsiella pneumoniae,13.24%
same,Inhibition,Candida albicans,6.25%
same,Inhibition,Cryptococcus neoformans,-13.28%
COc1ccc(NC(=O)Cn2nc3c(Sc4cccc(F)c4)nccn3c2=O)cc1Cl,Inhibition,Klebsiella pneumoniae,3.02%
same,Inhibition,Candida albicans,0.26%
same,Inhibition,Cryptococcus neoformans,-9.78%
CCOc1ccccc1NC(=O)Cn1nc2c(Sc3ccccc3)nccn2c1=O,Inhibition,Klebsiella pneumoniae,3.54%
same,Inhibition,Candida albicans,-0.33%
same,Inhibition,Cryptococcus neoformans,-18.53%
CC(=O)c1cccc(NC(=O)Cn2nc3c(N4CCN(c5ccccc5C)CC4)nccn3c2=O)c1,Inhibition,Klebsiella pneumoniae,15.26%
same,Inhibition,Candida albicans,5.86%
same,Inhibition,Cryptococcus neoformans,-6.16%
COc1ccc(NC(=O)Cn2nc3ccc(SCc4ccc(Cl)cc4)nn3c2=O)cc1OC,Inhibition,Klebsiella pneumoniae,-4.29%
same,Inhibition,Candida albicans,32.62%
same,Inhibition,Cryptococcus neoformans,-6.53%
O=C(Cn1nc2c3cc(-c4ccc(F)cc4)nn3ccn2c1=O)Nc1ccc2c(c1)OCCO2,Inhibition,Klebsiella pneumoniae,11.81%
same,Inhibition,Candida albicans,2.29%
same,Inhibition,Cryptococcus neoformans,-25.22%
CCOc1ccc(-n2ccn3c(SCC(=O)Nc4ccc(C)c(C)c4)nnc3c2=O)cc1,Inhibition,Klebsiella pneumoniae,-8.39%
same,Inhibition,Candida albicans,2.77%
same,Inhibition,Cryptococcus neoformans,-12.45%
CCOc1ccc(-n2ccn3c(SCC(=O)Nc4ccc(C)cc4)nnc3c2=O)cc1,Inhibition,Klebsiella pneumoniae,16.35%
same,Inhibition,Candida albicans,4.07%
same,Inhibition,Cryptococcus neoformans,-19.05%
CSc1cccc(NC(=O)Cn2nc3c(Sc4ccccc4)nccn3c2=O)c1,Inhibition,Klebsiella pneumoniae,1.1%
same,Inhibition,Candida albicans,18.38%
same,Inhibition,Cryptococcus neoformans,-12.89%
COc1ccc(-c2cc3c4nnc(CCC(=O)NCc5ccc6c(c5)OCO6)n4ccn3n2)cc1,Inhibition,Klebsiella pneumoniae,9.82%
same,Inhibition,Candida albicans,3.53%
same,Inhibition,Cryptococcus neoformans,-3.36%
COc1ccc(N2CCN(C(=O)Cn3nc4c(Oc5cccc(C)c5C)nccn4c3=O)CC2)cc1,Inhibition,Klebsiella pneumoniae,15.7%
same,Inhibition,Candida albicans,-0.29%
same,Inhibition,Cryptococcus neoformans,-13.03%
Cc1cccc(C)c1NC(=O)CSc1nnc2ccc(C(=O)Nc3cccc(F)c3)cn12,Inhibition,Klebsiella pneumoniae,10.23%
same,Inhibition,Candida albicans,10.31%
same,Inhibition,Cryptococcus neoformans,-3.65%
O=C(Cn1nc2c(SC3CCCCC3)nccn2c1=O)Nc1ccc(F)c(Cl)c1,Inhibition,Klebsiella pneumoniae,0.9%
same,Inhibition,Candida albicans,5.93%
same,Inhibition,Cryptococcus neoformans,-24.22%
CCCn1c(=O)c2sccc2n2c(=O)n(CC(=O)c3cc(C)ccc3C)nc12,Inhibition,Klebsiella pneumoniae,9.58%
same,Inhibition,Candida albicans,6.28%
same,Inhibition,Cryptococcus neoformans,-24.9%
COc1ccc2[nH]cc(C(=O)CSc3nnc4c(=O)n(-c5cccc(Cl)c5C)ccn34)c2c1,Inhibition,Klebsiella pneumoniae,5.78%
same,Inhibition,Candida albicans,2.95%
same,Inhibition,Cryptococcus neoformans,-9.58%
COc1ccc(NC(=O)CSc2nnc3c(=O)n(-c4ccccc4)ccn23)cc1OC,Inhibition,Klebsiella pneumoniae,12.94%
same,Inhibition,Candida albicans,3.46%
same,Inhibition,Cryptococcus neoformans,-16.1%
Cc1ccc(Sc2nccn3c(=O)n(CC(=O)Nc4ccc(C)c(Cl)c4)nc23)c(C)c1,Inhibition,Klebsiella pneumoniae,10.52%
same,Inhibition,Candida albicans,-2.58%
same,Inhibition,Cryptococcus neoformans,-26.74%
Cc1ccccc1CSc1nnc2c(=O)n(-c3ccc(F)cc3)ccn12,Inhibition,Klebsiella pneumoniae,9.44%
same,Inhibition,Candida albicans,1.51%
same,Inhibition,Cryptococcus neoformans,-10.33%
Cc1ccc(Sc2ccc3nn(CC(=O)Nc4ccc(Br)c(C)c4)c(=O)n3n2)cc1,Inhibition,Klebsiella pneumoniae,2.67%
same,Inhibition,Candida albicans,11.69%
same,Inhibition,Cryptococcus neoformans,-8.57%
CCCn1c(=O)c2ccc(C(=O)NC3CCCCC3)cc2n2c(=O)n(CC#N)nc12,Inhibition,Klebsiella pneumoniae,5.71%
same,Inhibition,Candida albicans,1.88%
same,Inhibition,Cryptococcus neoformans,-10.2%
CC(C)c1nnc2c(SCC(=O)N3CCN(c4ccc(F)cc4)CC3)nc3ccccc3n12,Inhibition,Klebsiella pneumoniae,12.93%
same,Inhibition,Candida albicans,-0.12%
same,Inhibition,Cryptococcus neoformans,-22.8%
Cc1cc(C)cc(Oc2nccn3c(=O)n(CC(=O)Nc4cccc(Cl)c4)nc23)c1,Inhibition,Klebsiella pneumoniae,0.09%
same,Inhibition,Candida albicans,0.52%
same,Inhibition,Cryptococcus neoformans,-3.38%
CCCc1nnc2c(=O)n(CC(=O)Nc3ccc(C#N)cc3)c3ccccc3n12,Inhibition,Klebsiella pneumoniae,0.24%
same,Inhibition,Candida albicans,1.16%
same,Inhibition,Cryptococcus neoformans,-7.04%
CCOc1ccc(-n2ccn3c(SCC(=O)c4ccccc4)nnc3c2=O)cc1,Inhibition,Klebsiella pneumoniae,1.87%
same,Inhibition,Candida albicans,12.91%
same,Inhibition,Cryptococcus neoformans,-3.51%
Cc1ccc(-c2ccc3nn(Cc4cccc(Br)c4)c(=O)n3n2)cc1,Inhibition,Klebsiella pneumoniae,7.86%
same,Inhibition,Candida albicans,-0.24%
same,Inhibition,Cryptococcus neoformans,-13.72%
CCc1nnc2ccc(S(=O)(=O)N(Cc3ccc(F)cc3)c3ccc(OC)cc3)cn12,Inhibition,Klebsiella pneumoniae,5.94%
same,Inhibition,Candida albicans,-0.37%
same,Inhibition,Cryptococcus neoformans,-3.5%
N#Cc1cccc(NC(=O)Cn2nc3c(Oc4ccccc4)nccn3c2=O)c1,Inhibition,Klebsiella pneumoniae,7.41%
same,Inhibition,Candida albicans,1.17%
same,Inhibition,Cryptococcus neoformans,-6.48%
CC(C)Cn1c(=O)c2ccc(C(=O)NC3CCCCC3)cc2n2c(=O)n(CC#N)nc12,Inhibition,Klebsiella pneumoniae,10.69%
same,Inhibition,Candida albicans,-0.09%
same,Inhibition,Cryptococcus neoformans,-19.28%
CCOc1ccc(NC(=O)Cn2c(=O)c3nnc(C(C)C)n3c3ccccc32)cc1,Inhibition,Klebsiella pneumoniae,4.3%
same,Inhibition,Candida albicans,1.75%
same,Inhibition,Cryptococcus neoformans,-9.3%
CCOc1ccc(-n2ccn3c(SCC(=O)Nc4cccc(Cl)c4)nnc3c2=O)cc1,Inhibition,Klebsiella pneumoniae,10.12%
same,Inhibition,Candida albicans,2.64%
same,Inhibition,Cryptococcus neoformans,-5.2%

# Source: ChEMBL document CHEMBL4513146, “CO-ADD screening of Karazin Kharkiv National University (Ukraine) compounds”
